Pf Dd2 inh = inhibitors of Plasmodium falciparum Dd2 growth; P. falciparum Dd2 growth, SYBR Green, 72 h; Potency, µM (doses to about 28.9 µM), for inactives: at the top dose activity, negative = inhibition, usual class: inhibitors; actives 4.3% (n = 120,000); active = well fitted inhibition curve with a large enough effect;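 also: plate controls were DMSO vehicle for no effect and reference drug for full effect; nearly all actives have a fitted effect of over 65% in size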
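Infected erythrocytes (Dd2, 0.3% parasitemia, 2.5% hematocrit final) are added to compound in RPMI-1640/Albumax II medium, grown 72 h at 37C in low oxygen, then lysed with saponin/Triton-X containing SYBR Green and read by fluorescence.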
* = called active by the depositor; i = inactive; ! = repeats disagree; [ ] = remark or other dose. Shown is part of a subset that was picked to be rich in hits. Potency is read from the fitted curve at half-maximal effect.

SMILES | Pf Dd2 inh
COc1ccccc1C(=O)NC[C@H]1Cn2c(-c3ccc(Cl)cc3)cnc2CO1 | 11µM*
Cc1cccc(CCNC(=O)c2cc3c(=O)[nH]c4ccc(C)cc4c3s2)c1 | -17%
Cc1cccc(Cn2cc(/C=C(/C#N)C(=O)Nc3cccc(Cl)c3)c3ccccc32)c1 | 3.5µM*
CC(=O)N1CCc2nn(CC(=O)Nc3ccc(Cl)cc3F)c(=O)cc2C1 | 6%
CCOc1ccc(N2CC(c3nc4ccccc4n3CCOc3ccccc3OC)CC2=O)cc1 (configuration not stated) | 13µM*
COC[C@@H]1CN(C(=O)c2cn3ccccc3n2)C[C@H]1c1ccncc1 | -8%
O=C(c1ccno1)N1CCOC[C@H](Oc2ccc(C(F)(F)F)cn2)C1 | -20%[44.1 µM]
CS(=O)(=O)NC[C@H]1Cn2c(-c3ccc4c(c3)OCCO4)cnc2CO1 | i
COc1ccccc1NC(=O)c1sc2nc(C)c(C(=O)Nc3ccc(C)cc3C)c(-c3ccc(C)o3)c2c1N | 11µM*
CCCCCC(=O)N[C@H]1C[C@@H](Cc2cc(CN3CCOCC3)on2)C1(C)C | i
Cc1ccc(CN2CCCC3(CN[S+](=O)([O-])c4ccccc4N3)C2)cc1 (configuration not stated) | -27%
O=C(NC1CC1)[C@@H]1CN(Cc2ccc(Cl)cc2F)C[C@H]1CO | 7.9µM*
CS(=O)(=O)N(C1CC1)C1CCOC2(CCN(C(=O)Cc3cccc(F)c3)CC2)C1 (configuration not stated) | i
O=c1c(S(=O)(=O)c2ccccc2)cn(Cc2ccccc2)c2cc(N3CCCC3)c(F)cc12 | -5%
COC[C@@H]1CN(C(=O)c2cc(C3CC3)[nH]n2)C[C@H]1c1ccccn1 | -35%
CN(C)CCNC(=O)c1nc2nc(-c3ccccc3)c(-c3ccc(Cl)cc3)cc2n1C | 5µM*
CC(C)NC(=O)c1ccc(-n2c(-c3ccccc3)cc3c2CCCC3)cc1 | i
O=C(CSc1nc(=O)[nH]c2c1CCCC2)NCc1ccccc1 | 25%
O=S(=O)(c1ccc(F)cc1)N1CCCC(Cn2c(C3CC3)nc3cccnc32)C1 (configuration not stated) | -17%
Cc1cc(C)n(CCC(=O)NC2CCCN(c3cc(-c4ccc(F)cc4)[nH]n3)C2)n1 (configuration not stated) | i
O=C1NCCCCCCN(Cc2ccncc2)[C@@H]2CN(S(=O)(=O)c3cccnc3)CC[C@H]12 | -15%
Cc1cccn2c(=O)c3cc(C#N)c(=O)n(-c4nnc(SCc5ccc(Cl)cc5)s4)c3nc12 | 8.9µM*
c1csc(CN2CC[C@H](c3nc4ccccc4[nH]3)C2)c1 | i
COc1ccc(CNC(=O)N2CCC3(CC2)CC(OC)CCO3)cc1 (configuration not stated) | 23%
CC(=O)Nc1ccc(C2(C(=O)NCc3cccc(F)c3)CCC2)cc1 | 2%
SMILES | Pf Dd2 inh
COc1ccc(-c2cc(C(F)(F)F)nc(SCC(=O)NCCc3ccccc3)n2)cc1 | -15%
CCC(=O)N1CCc2nc(N3CCN(C(=O)CCOC)CC3)sc2C1 | 18%
CC1CCC2(CC1)NC(=O)N(CC(=O)N(C)c1ccccc1)C2=O (configuration not stated) | 14%
Cc1ncsc1CN1CCCCCCNC(=O)[C@@H]2C[C@@H](C(=O)N3CCc4ccccc4C3)C[C@@H]21 | 4.5µM*
Cn1nc(C2CCN(C(=O)c3cc(F)ccc3F)CC2)c2c1CCOC2 | i[5.79 µM]
O=C(Nc1ccc2c(c1)OCCO2)N[C@@H]1C[C@H](CO)[C@@H](O)[C@H]1O | -11%[44.1 µM]
CCOc1ccc(Cn2c(CNS(=O)(=O)c3c(C)cc(C)cc3C)nc3cccnc32)cc1 | i
COc1cc2c(cc1OC)C(COc1cccc(C(F)(F)F)c1)N(C(=O)c1ccc(S(=O)(=O)N3CCCC3)cc1)CC2 (configuration not stated) | 7.9µM*
Cc1ccc(C(=O)N2CCN(C(=O)c3nnn4c3COC(c3ccc(F)cc3)C4)CC2)cc1C (configuration not stated) | 7.1µM*
CCN(CC)[C@H]1[C@@H]2OC[C@@H](O2)[C@@H](NCC2CCCCC2)[C@@H]1O | 10µM*
N[C@H]1CCN2C(=O)c3cc(-c4ccc(Cl)cc4)ccc3NC(=O)[C@@H]2C1 | i
C=CCN1CC(C(=O)N2CCn3nc(Cc4ccccc4)cc3C2)CC1=O (configuration not stated) | 0%
COc1ccccc1N1CCN(C(=O)Nc2cn(CC(C)C)c(=O)c3ccccc23)CC1 | 45%[5.79 µM]
CCN1c2cc(C(=O)Nc3cc(F)cc(F)c3)ccc2C(=O)N2CCCCC21 (configuration not stated) | -27%
C[C@H]1[C@@H]2[C@H]3OC(=O)[C@@H](C)[C@@H]3CC[C@@]2(C)CC[C@@H]1NC(=O)C1CCCCC1 | i
Cc1cn2nc(C(=O)Nc3ccc(Cl)cc3C)cc2c(N(C)Cc2ccccc2)n1 | 10µM*
Cc1cccc(CC(=O)N2CCC(c3nn(C)c4c3COCC4)CC2)c1 | i[5.79 µM]
O=C1NC2CCCCC2=C1CC(=O)N1CCCCC1 (configuration not stated) | -29%
CNC(=O)N1CCC(C2CCN(C(=O)c3cc(C)n(CCOC)c3C)C2)CC1 (configuration not stated) | -26%
COC(=O)c1ccc2nc(C[C@@H]3C[C@@H](C(C)C)[C@H](CNC(=O)N4CCOCC4)C=C3C)[nH]c2c1 | 13µM*
CCOc1cc(C2CC(=O)Nc3cc4c(cc32)OCCO4)ccc1O (configuration not stated) | -12%
Cc1ccc(NC(=O)c2cc(S(=O)(=O)N3CCCc4ccccc43)ccc2F)cc1F | -23%
O=C(N[C@H]1CCN2C(=O)c3cc(-c4cccc(C(F)(F)F)c4)ccc3NC(=O)[C@H]12)C1CCCC1 | i
CCOc1ccccc1NC(=O)c1c(NC(=O)c2ccccc2)sc2c1CCCC2 | i
O=C(CC1CC1)N1CCC(Oc2cnc3c(ccn3-c3cncnc3)c2)CC1 | i
SMILES | Pf Dd2 inh
Cc1ncc(CO)c(CN2CCCC3(Cc4ccccc4CNC3=O)C2)c1O (configuration not stated) | -3%
O=c1[nH]nc2n1CCN(C1CCOCC1)CC2 | -3%
CN1C(=O)CCCCC1C(=O)NC1CCCCC1 (configuration not stated) | -4%
O=C(CCS(=O)(=O)c1ccccc1)N(Cc1cccnc1)c1nc2ccc(Cl)cc2s1 | 46%
CC(=O)N1CC2(CCN(Cc3ccccn3)C2)Cc2ccccc21 (configuration not stated) | -1%
O=C(N[C@@H]1CCOC[C@H]1Oc1cccc(F)c1)c1cnc2c(c1)CCC2 | -9%
O=C(CCc1ccccc1)Nc1ccc([C@@H](O)[C@H]2COCC(=O)N2Cc2ccncc2)cc1 | i
COc1ccc(-c2noc(-c3nc(-c4cccnc4)no3)n2)cc1OC | 2%
Cc1cc(=O)[nH]c(NCCNc2nccc(-c3cccnc3)n2)n1 | 0%
CCOC(=O)c1nc(Nc2cccc(C)c2)c2ccccc2n1 | 4%
O=C1CCN(CC2CC2)CCCC(c2nc(-c3cccnc3)no2)CCN1 (configuration not stated) | i
O=C1NC2(CCN([S+](=O)([O-])c3ccccc3)C2)COc2ccccc21 (configuration not stated) | 6%
CCn1cc(C(=O)N2CCN(c3ccccc3OC)CC2)c2cc(OC)c(OC)cc2c1=O | -9%
COc1ccc(-n2c(=O)c3c(n2Cc2ccccc2)CN(Cc2c(C)noc2C)CC3)cc1 | 13%
COCC(=O)N1CCC2(CC1)Nc1ccccc1NC2=O | -4%
CCOC(=O)c1sc(NC(=O)c2nc(SC)ncc2Cl)c(C(=O)OCC)c1C | 140%
O=C1CC(c2ccccc2)N(Cc2ccncc2)CCCN(S(=O)(=O)c2cccc(F)c2)CCN1 (configuration not stated) | 0.5µM*

Screening results as filed in PubChem.
